Measurements from PMC4336329 (PLoS ONE, 2015).
About 14,000 (4.5%) of roughly 310,000 compounds showed an effect of 50% or more. The effect is printed as a negative number. The full list was thinned out, with strong results kept by preference.

Target: human ether-à-go-go-related gene (hERG) potassium channel (human, UniProt Q12809)
Experiment: primary screen, population patch clamp on CHO cells stably expressing hERG; higher = less effect of the substance
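Also: peak tail current of the secondary pulse compared with the same well before compound.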

human ether-à-go-go-related gene (hERG) potassium channel, sequence (Q12809 whole entry, looked up): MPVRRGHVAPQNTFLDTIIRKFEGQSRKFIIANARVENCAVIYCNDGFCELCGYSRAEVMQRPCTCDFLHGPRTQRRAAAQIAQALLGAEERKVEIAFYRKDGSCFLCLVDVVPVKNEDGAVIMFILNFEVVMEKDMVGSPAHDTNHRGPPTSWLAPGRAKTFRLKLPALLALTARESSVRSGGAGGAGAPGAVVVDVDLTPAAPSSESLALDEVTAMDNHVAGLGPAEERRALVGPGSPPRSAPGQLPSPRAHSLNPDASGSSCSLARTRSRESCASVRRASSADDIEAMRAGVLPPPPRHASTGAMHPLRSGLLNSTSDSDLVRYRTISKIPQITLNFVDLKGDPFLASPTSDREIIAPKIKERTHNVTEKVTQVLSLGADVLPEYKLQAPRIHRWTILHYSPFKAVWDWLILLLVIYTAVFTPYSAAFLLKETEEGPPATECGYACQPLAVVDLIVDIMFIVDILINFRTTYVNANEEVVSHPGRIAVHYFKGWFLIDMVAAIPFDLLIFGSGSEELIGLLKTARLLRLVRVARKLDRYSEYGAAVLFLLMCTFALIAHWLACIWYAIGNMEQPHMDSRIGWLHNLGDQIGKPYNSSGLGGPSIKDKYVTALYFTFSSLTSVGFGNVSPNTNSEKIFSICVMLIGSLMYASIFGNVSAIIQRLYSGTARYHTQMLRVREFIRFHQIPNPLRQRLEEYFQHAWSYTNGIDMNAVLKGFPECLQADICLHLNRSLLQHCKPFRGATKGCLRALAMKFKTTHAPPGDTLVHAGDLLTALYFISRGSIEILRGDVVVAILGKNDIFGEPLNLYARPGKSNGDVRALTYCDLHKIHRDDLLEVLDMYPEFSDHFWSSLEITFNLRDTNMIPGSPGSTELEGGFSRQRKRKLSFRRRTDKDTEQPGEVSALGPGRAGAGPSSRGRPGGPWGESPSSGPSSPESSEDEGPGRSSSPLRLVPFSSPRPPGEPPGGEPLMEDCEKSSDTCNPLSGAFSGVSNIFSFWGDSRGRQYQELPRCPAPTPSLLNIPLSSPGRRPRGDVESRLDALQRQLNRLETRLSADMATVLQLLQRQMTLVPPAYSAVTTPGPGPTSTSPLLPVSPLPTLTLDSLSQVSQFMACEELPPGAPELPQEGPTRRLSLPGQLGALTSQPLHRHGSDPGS

With `CCOC(=O)C(=O)Nc1nnc(CCc2ccccc2)s1` as the compound, how does the “hERG current change (%, negative = inhibition) at 10uM” value read?
Its value is 6.37%.

With `CCN(CC)CCN(Cc1cc2ccc(C)c(C)c2[nH]c1=O)C(=S)NCc1ccco1` as the compound, how does the “hERG current change (%, negative = inhibition) at 10uM” value read?
Its value is -51.4%.

How did the “hERG current change (%, negative = inhibition) at 10uM” value turn out when `Cc1cc(C)n2nc(C(=O)OCCOc3ccc(F)cc3)nc2n1` was run?
The value was -12.3%.

Which “hERG current change (%, negative = inhibition) at 10uM” value does the source give for `COc1ccccc1S(=O)(=O)Cc1ccc(C(=O)NCc2ccc(C)cc2)o1` here?
Its value is -28.4%.

For `NC(=O)c1ccc(-n2nnnc2SCC(=O)Nc2ccccc2F)cc1`, which “hERG current change (%, negative = inhibition) at 10uM” value is on record?
The value was 18.9%.

`CC1CC(C)CN(CC(=O)Nc2ccc(S(N)(=O)=O)cc2)C1` (centres unmarked) was tested. Which “hERG current change (%, negative = inhibition) at 10uM” value did it give?
Its value is 13.7%.

Which “hERG current change (%, negative = inhibition) at 10uM” value does the source give for `O=c1c(-c2ccnn2-c2ccc(F)cc2)cnc2n1CCS2` here?
The value was 19.9%.

`COc1ccccc1/C=N/NC(=O)c1ccc(Cn2nc([N+](=O)[O-])cc2C)cc1` was tested. Which “hERG current change (%, negative = inhibition) at 10uM” value did it give?
Its value is -12.7%.

Which “hERG current change (%, negative = inhibition) at 10uM” value does the source give for `Cc1cc(=O)oc2c(C)c(OCC(=O)N3CCN(c4ccc(F)cc4)CC3)ccc12` here?
Its value is -65.9%.

`CCOc1cc(C)nc(N2CCC(C(=O)Nc3ccccc3OCC)CC2)n1` was tested. Which “hERG current change (%, negative = inhibition) at 10uM” value did it give?
The value was 5.62%.

With `Cc1ccc(NC(=O)CCN2C(=O)c3cccc4cccc(c34)C2=O)cc1` as the compound, how does the “hERG current change (%, negative = inhibition) at 10uM” value read?
The value was 9.71%.

How did the “hERG current change (%, negative = inhibition) at 10uM” value turn out when `CC(=O)c1ccc(OCC(=O)NCc2ccc(F)cc2)cc1` was run?
The value was -11.5%.

`CCOC(=O)C1(CCCc2ccccc2)CCN(Cc2cnc(C)s2)CC1` was tested. Which “hERG current change (%, negative = inhibition) at 10uM” value did it give?
Its value is -73.1%.

For `O=C(NCc1ccccc1)c1onc(CSc2ccccc2)c1C(=O)NCC1CC1`, which “hERG current change (%, negative = inhibition) at 10uM” value is on record?
Its value is -33.4%.

For `CCN(CC)S(=O)(=O)c1ccc(OC)c(NC(=O)Cn2cnc3c2c(=O)n(C)c(=O)n3C)c1`, which “hERG current change (%, negative = inhibition) at 10uM” value is on record?
Its value is -41.3%.

With `CCOC(=O)C1CCN(Cc2cnc(Oc3ccc(N)cc3)s2)CC1` as the compound, how does the “hERG current change (%, negative = inhibition) at 10uM” value read?
The value was -10.6%.

For `COCCN(C)Cc1nc(C(c2ccccc2)c2ccccc2)no1`, which “hERG current change (%, negative = inhibition) at 10uM” value is on record?
Its value is 3.28%.

How did the “hERG current change (%, negative = inhibition) at 10uM” value turn out when `COc1cccc(CN2CCN(CCCc3ccccc3)C(CCO)C2)c1OC` (centres unmarked) was run?
Its value is -48.6%.

How did the “hERG current change (%, negative = inhibition) at 10uM” value turn out when `CCOc1cccc2cc(C(=O)N3CCc4ccccc43)c(=O)oc12` was run?
Its value is -2.43%.

Which “hERG current change (%, negative = inhibition) at 10uM” value does the source give for `CC(C)(C)C(=O)NC(Nc1cccc2cccnc12)C(Cl)(Cl)Cl` (centres unmarked) here?
The value was -1.6%.

For `CCCCN(CC)Cc1ccc(CNC(=S)Nc2ccccc2F)o1`, which “hERG current change (%, negative = inhibition) at 10uM” value is on record?
The value was -16.3%.

How did the “hERG current change (%, negative = inhibition) at 10uM” value turn out when `COc1cccc(CN2CCCC(C(=O)c3ccc4c(c3)OCO4)C2)c1OC` (centres unmarked) was run?
Its value is -63.3%.

With `Cc1cc(N2CCCC2)nc2ccc(NC(=S)NCCCOC(C)C)cc12` as the compound, how does the “hERG current change (%, negative = inhibition) at 10uM” value read?
The value was -83.4%.

With `CCN(CC)CCNC(=O)c1cc(-c2cccnc2)nc2ccc(S(=O)(=O)N3CCC(C)CC3)cc12` as the compound, how does the “hERG current change (%, negative = inhibition) at 10uM” value read?
Its value is -65.1%.

`CC(=O)Oc1ccc(/C=N/NC(=O)c2ccc(N(C)S(=O)(=O)c3ccccc3)cc2)cc1` was tested. Which “hERG current change (%, negative = inhibition) at 10uM” value did it give?
The value was 12.8%.

For `COc1ccccc1NC(=O)Cn1c([N+](=O)[O-])cnc1C`, which “hERG current change (%, negative = inhibition) at 10uM” value is on record?
The value was 11%.

With `Cc1ccc(/C([O-])=C(/C(=S)NCc2ccco2)[n+]2ccccc2)cc1[N+](=O)[O-]` as the compound, how does the “hERG current change (%, negative = inhibition) at 10uM” value read?
The value was -18%.

With `CC(/C=N/Nc1ncc(C)c(=O)[nH]1)=C\c1ccccc1` as the compound, how does the “hERG current change (%, negative = inhibition) at 10uM” value read?
The value was -53%.

How did the “hERG current change (%, negative = inhibition) at 10uM” value turn out when `Cc1ccc(N2C(=O)c3cccc4c(C(=O)O)ccc(c34)C2=O)cc1` was run?
Its value is 8.57%.

With `COc1cccc(CCC(=O)N2CCC(n3nccc3NC(=O)C3CCOC3)CC2)c1` (centres unmarked) as the compound, how does the “hERG current change (%, negative = inhibition) at 10uM” value read?
The value was 14.9%.

`Cc1cc(C(=O)N/N=C/c2ccc([N+](=O)[O-])o2)c(C)o1` was tested. Which “hERG current change (%, negative = inhibition) at 10uM” value did it give?
Its value is -7.72%.

For `Cc1ccc(-n2ncc3c2CCCC3NC(=O)CSc2ccccn2)cc1C` (centres unmarked), which “hERG current change (%, negative = inhibition) at 10uM” value is on record?
The value was -17.2%.

Which “hERG current change (%, negative = inhibition) at 10uM” value does the source give for `CCOc1ccc(NC(=O)C(=O)NCCN2CCN(S(=O)(=O)c3ccccc3)CC2)cc1` here?
Its value is -8.75%.

How did the “hERG current change (%, negative = inhibition) at 10uM” value turn out when `O=C(NCc1ccccc1Cl)C1=CC=CN2CCS(=O)(=O)N=C12` was run?
Its value is -11.1%.

Which “hERG current change (%, negative = inhibition) at 10uM” value does the source give for `CCN(C(=O)Nc1ccccc1)c1ccccc1` here?
The value was 4.25%.

With `O=C(NCCCN1CCCC1)c1ccc(CSCc2cccc(Cl)c2)o1` as the compound, how does the “hERG current change (%, negative = inhibition) at 10uM” value read?
The value was -61.8%.

For `CC1=C(C(=O)OCC2CCCCC2)C(c2ccc(O)cc2)NC(=O)N1` (centres unmarked), which “hERG current change (%, negative = inhibition) at 10uM” value is on record?
Its value is 12.7%.

With `c1ccc(-c2cn(-c3ccccc3)c3ncnc(NCCCN4CCOCC4)c23)cc1` as the compound, how does the “hERG current change (%, negative = inhibition) at 10uM” value read?
The value was -60.6%.

For `CCn1c(CCNC(=O)c2cccs2)nnc1SCC(=O)NC1CCCCC1`, which “hERG current change (%, negative = inhibition) at 10uM” value is on record?
The value was 0.651%.

Which “hERG current change (%, negative = inhibition) at 10uM” value does the source give for `COc1ccc(CNC(=O)CCCOc2cc(=O)n(C)c3ccccc23)cc1` here?
The value was -19.2%.

How did the “hERG current change (%, negative = inhibition) at 10uM” value turn out when `CC(C)Cn1c(C(C)C)nc([N+](=O)[O-])c1Sc1ccc(Cl)cn1` was run?
The value was -6.57%.

`COc1ccccc1NC(=O)c1cc(OC)c(OC)cc1[N+](=O)[O-]` was tested. Which “hERG current change (%, negative = inhibition) at 10uM” value did it give?
Its value is 4.44%.

Which “hERG current change (%, negative = inhibition) at 10uM” value does the source give for `S=C(NCCCc1ccccc1)Nc1ccc(Br)cc1` here?
Its value is 17.9%.

How did the “hERG current change (%, negative = inhibition) at 10uM” value turn out when `COc1ccc(NC(=O)C(=O)NNC(=O)C(C)Oc2ccc(Cl)cc2Cl)cc1` (centres unmarked) was run?
The value was 19%.

For `Cn1cccc1-c1nc2ccccc2n1C`, which “hERG current change (%, negative = inhibition) at 10uM” value is on record?
The value was -1.23%.

How did the “hERG current change (%, negative = inhibition) at 10uM” value turn out when `CCCCNC(=O)c1cc2c(-c3ccc(Cl)cc3)nn(C)c2s1` was run?
The value was -7.09%.

For `CC(=O)Nc1ccc(S(=O)(=O)N2CCN(Cc3cccs3)CC2)cc1.O=C(O)C(=O)O`, which “hERG current change (%, negative = inhibition) at 10uM” value is on record?
The value was -7.69%.

With `COc1ccccc1CNC(=O)CN(c1ccc(C)cc1)S(=O)(=O)c1c(C)nn(C)c1C` as the compound, how does the “hERG current change (%, negative = inhibition) at 10uM” value read?
Its value is -24.1%.

With `CCOC(=O)N1CCN(Cc2nc(N)nc(Nc3ccc(Oc4ccccc4)cc3)n2)CC1` as the compound, how does the “hERG current change (%, negative = inhibition) at 10uM” value read?
The value was -70.7%.

For `COc1ccc(CCN(Cc2cccs2)S(=O)(=O)c2ccc(S(=O)(=O)N(C)C3CCCCC3)cc2)cc1OC`, which “hERG current change (%, negative = inhibition) at 10uM” value is on record?
Its value is 2.56%.

Which “hERG current change (%, negative = inhibition) at 10uM” value does the source give for `O=C(O)C(=O)O.O=C(c1cccc(Cl)c1)N1CCN(Cc2c[nH]c3ccccc23)CC1` here?
Its value is -20.4%.

With `CCN(CC(=O)NCc1ccc(Cl)cc1)C(=O)/C=C/c1ccc(Cl)c([N+](=O)[O-])c1` as the compound, how does the “hERG current change (%, negative = inhibition) at 10uM” value read?
Its value is -67.6%.

How did the “hERG current change (%, negative = inhibition) at 10uM” value turn out when `COc1ccc(NC(=O)CSCC(=O)Nc2ccccc2N2CCCC2)cc1` was run?
Its value is -7.76%.
